Measurements: PubChem BioAssay AID2685 (National Center for Advancing Translational Sciences (NCATS), 2010)
The campaign covered roughly 320,000 compounds. About 2,100 (0.66%) were called active. About 53% were inconclusive and are not listed. Calls follow the shape of the dose curve; as a rule, active = well fitted inhibition curve with a large enough effect in the signal ratio, with a control signal flat (not every such curve was filed as active); inconclusive = small, poorly fitted or top-dose-only effect, or effect the other way, or a change in a side signal; inactive = flat fitted curve, though single readings scatter; the % refers to the signal ratio. The full list was thinned out, with actives kept by preference.
Potency is read from the fitted curve at half-maximal effect.

Assay: qHTS Assay for Lipid Storage Modulators in Drosophila S3 Cells;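 as to cell number change: cells counted by Cell Tracker Red CMTPX staining in the red channel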; as to lipid storage change, negative = inhibition: % is scaled to controls: 0 for no effect and ±100 for the full control effect
Details: BODIPY lipid droplet fluorescence, 18-24 h, cells fed with added oleic acid; cell number change: measured here: cell count max response; series mostly up to 46.1 µM; lipid storage change, negative = inhibition: at the top concentration
In short: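 Drosophila S3 cells got compounds at several concentrations plus oleic acid (400 uM solution). Laser-scanning cytometry with 488 nm excitation read lipid droplets at 500-530 nm and cells at 575-640 nm. Percent activity was relative to 20 uM Triacsin C.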
For `COc1nc2ccccc2nc1CCC(=O)O`, the “lipid storage change, negative = inhibition” value was -2.96% (inactive) and the cell number change was -4.36%. With `O=C(CS(=O)(=O)c1ccccc1)N1CCCCCC1` the Potency was 14.6 µM (active). In the case of `O=C(C1COc2ccccc2O1)N1CCCCC1` (centres undefined), the “lipid storage change, negative = inhibition” value is reported as -14.7% (inactive) and the cell number change is reported as 3.75%. In the case of `CCCNC(=O)Cn1c(=O)/c(=C\c2ccc(-c3cccc([N+](=O)[O-])c3)o2)s/c1=C\C(=O)C(C)(C)C`, the “outcome” value is reported as “inactive” and the cell number change is reported as 0.916%. With `O=C(CCCCCNC(=O)c1ccccc1)N/N=C/c1ccccc1O` the Potency was 9.2 µM (active) and the cell number change was -19.4%. For `N#C/C(=C(/O)c1ccc([N+](=O)[O-])o1)c1nc2ccccc2[nH]1`, the “outcome” value was “inactive” and the cell number change was -1.26%. In the case of `Cc1ccccc1Nc1nnc(SCC(=O)Nc2ccccc2[N+](=O)[O-])s1`, the “lipid storage change, negative = inhibition” value is reported as -4.62% (inactive) and the cell number change is reported as -4.61%. With `CC(C)(C)c1nc(CN2CCOCC2)cc(CN2CCOCC2)c1O` the “outcome” value was “inactive” and the cell number change was 19.4%. In the case of `CN(C)C(=O)C(NC(=O)c1ccccc1)=C(Cl)Cl`, the “lipid storage change, negative = inhibition” value is reported as 15.3% (inactive). For `O=C(Nc1ccc(Cl)cn1)c1cccc(S(=O)(=O)N2CCCCC2)c1`, the “outcome” value was “inactive” and the cell number change was 14.3%. For `CCC1=C(OC(=O)N(CC)CC)N2C(=O)OC(=NCc3ccccc3)[C@]2(C)[C@H]2C1=CC[C@H]1C(=O)N(c3ccccc3)C(=O)[C@H]12`, the “lipid storage change, negative = inhibition” value was 10.2% (inactive) and the cell number change was 11.7%. In the case of `CN(C)c1ccc(NC(=O)CN2CCC(NC(=O)C3CCCCC3)CC2)cc1`, the “lipid storage change, negative = inhibition” value is reported as -9.2% (inactive) and the cell number change is reported as 6.84%. For `CCOC(=O)c1[nH]c(C)c(C(=O)NC2CCCCCC2)c1C`, the “lipid storage change, negative = inhibition” value was 0.0369% (inactive) and the cell number change was -7.97%. For `O=C1NC(N2CCOCC2)=N/C1=C/c1ccc2c(c1)OCO2`, the “lipid storage change, negative = inhibition” value was 5.19% (inactive). With `Oc1ccc(Br)cc1-c1cc(-c2ccccc2Cl)[nH]n1` the “lipid storage change, negative = inhibition” value was -22.2% (inactive) and the cell number change was -23.2%. With `O=C1c2ccccc2C(=O)C1c1ccccc1` the “lipid storage change, negative = inhibition” value was 2.57% (inactive) and the cell number change was 3.81%. In the case of `O=C1/C(=N\S(=O)(=O)c2cccs2)C([n+]2ccccc2)=C([O-])c2ccccc21`, the Potency is reported as 20.6 µM (active) and the cell number change is reported as -19.9%. With `CCOc1cc(C2C(C#N)=C(N)OC(C)=C2C(C)=O)cc(Br)c1O` (centres undefined) the Potency was 8.2 µM (active). For `CCN1C(=O)c2cccc3c(Cl)ccc1c23`, the “lipid storage change, negative = inhibition” value was 17.8% (inactive) and the cell number change was -17.2%. For `COc1ccc(/C=N\NC(=O)COc2ccc(Cl)cc2Cl)c(C(=O)O)c1OC`, the “lipid storage change, negative = inhibition” value was 3.57% (inactive) and the cell number change was 11.7%. For `O=c1ccn(Cc2ccccc2)c2ccccc12`, the “lipid storage change, negative = inhibition” value was -28% (inactive) and the cell number change was -20.5%. For `CC1(C(=O)NCc2ccccc2)Oc2ccccc2NC1=O` (centres undefined), the Potency was 23.1 µM (active) and the cell number change was -4.11%. With `CCCCn1c(SCC(=O)NCc2ccco2)nnc1-c1ccco1` the “lipid storage change, negative = inhibition” value was -2.67% (inactive) and the cell number change was -17%. With `COc1cc(-c2nnc(SC(C)C(=O)Nc3c(C)n(C)n(-c4ccccc4)c3=O)o2)cc(OC)c1OC` (centres undefined) the Potency was 25.9 µM (active) and the cell number change was -15.3%. With `CCC(C)[C@H](NC(=O)NCc1ccccc1Cl)C(=O)O` (some centres undefined) the Potency was 29.1 µM (active) and the cell number change was -0.143%. In the case of `CCC(C)NCCCOc1cc(Cl)ccc1Cl` (centres undefined), the “lipid storage change, negative = inhibition” value is reported as 0.912% (inactive) and the cell number change is reported as 12.7%. For `CC(C)[C@H](NC(=O)C1(c2ccccc2)CCN(C(=O)OC(C)(C)C)CC1)C(=O)O`, the “lipid storage change, negative = inhibition” value was -1.69% (inactive) and the cell number change was 0.279%. In the case of `COc1ccc(NC(=O)C(OC(=O)c2ccc([N+](=O)[O-])o2)c2ccccc2)cc1Cl` (centres undefined), the “lipid storage change, negative = inhibition” value is reported as 0.0378% (inactive) and the cell number change is reported as 0.814%. In the case of `COC(=O)c1ccc(-n2c(C)nc(=O)c(-c3ccccc3)c2C)cc1`, the “lipid storage change, negative = inhibition” value is reported as 11.3% (inactive) and the cell number change is reported as 0.97%. For `CCOC(=O)N1CCN(CC(O)c2c[nH]c3ccccc23)CC1` (centres undefined), the “lipid storage change, negative = inhibition” value was 1.13% (inactive) and the cell number change was 14.4%. With `CCOC(=O)c1ccccc1NC(=O)C1CCCO1` (centres undefined) the “lipid storage change, negative = inhibition” value was 0.203% (inactive) and the cell number change was 2.7%. With `Cc1cc(C(=O)N2CCCC(C(=O)c3ccc4ccccc4c3)C2)n(C)n1` (centres undefined) the Potency was 25.9 µM (active) and the cell number change was -14.9%. In the case of `CCOC(=O)/C(=N\Nc1ccc(C(C)=O)cc1)c1csc(Nc2ccccc2)n1`, the Potency is reported as 16.4 µM (active) and the cell number change is reported as 17.1%. With `O=C(O)c1ccccc1C(=O)NCCCn1ccnc1` the “lipid storage change, negative = inhibition” value was 6.83% (inactive) and the cell number change was 7.04%. With `C[n+]1ccccc1/C=C1\Sc2ccccc2N1CCO` the “outcome” value was “inactive” and the cell number change was -1.06%. For `Cc1cc2c(cc1S(=O)(=O)N(C)c1ccccc1)n(C)c(=O)n2C`, the “lipid storage change, negative = inhibition” value was -21.6% (inactive) and the cell number change was 9.55%. For `CCOC(=O)c1cc(NC(=O)CN2CCCC2)cc(C(=O)OCC)c1`, the Potency was 2.31 µM (active) and the cell number change was -1.35%. In the case of `Cc1ccc(CNC(=O)C2(C)Oc3ccccc3NC2=O)cc1` (centres undefined), the “lipid storage change, negative = inhibition” value is reported as 18.2% (inactive) and the cell number change is reported as -6.1%. For `Cc1ccc(C(=O)Nc2cccc(C(F)(F)F)c2)cc1Nc1ncnc2nc[nH]c12`, the “lipid storage change, negative = inhibition” value was 14.7% (inactive) and the cell number change was -0.327%. With `CCOC(=O)CC(NC(=O)c1cc2ccccc2oc1=O)c1cccc([N+](=O)[O-])c1` (centres undefined) the “lipid storage change, negative = inhibition” value was 11.5% (inactive) and the cell number change was 11.6%. With `CCCCOc1ccc(-c2nnc(-c3cc[n+](C)cc3)o2)cc1` the “lipid storage change, negative = inhibition” value was 23.6% (inactive) and the cell number change was 0.955%. For `COc1cccc(NC(=O)CCc2nnc3ccc(N4CCN(c5cccc(OC)c5)CC4)nn23)c1`, the Potency was 9.2 µM (active) and the cell number change was -24.5%. With `Cc1cccc(-n2ncc3c2CCCC3NC(=O)CN2CCCC2=O)c1C` (centres undefined) the “lipid storage change, negative = inhibition” value was 6.5% (inactive) and the cell number change was -2.49%. With `CCOc1ccccc1CN1CCNC(=O)C1CC(=O)NCCc1ccccn1` (centres undefined) the “outcome” value was “inactive” and the cell number change was -15.8%.
